Where “and” joins values, the source holds several entries; their conditions need not be identical. Identical values can stand only once. Like-named read-outs stand apart in the source and are kept apart here.
Key:
Conditions in all cases: n = 1
PAK6 = tested on: PAK6
PAK7 = tested on: PAK7
PCTK1 = tested on: T1, PCTK1
T1 construct: gene CDK16

PCTK2 = tested on: T2, PCTK2
T2 construct: gene CDK17

PCTK3 = tested on: T3, PCTK3
T3 construct: gene CDK18

PDGFRA = tested on: PDGFRA
PDGFRB = tested on: PDGFRB
PDPK1 = tested on: PDPK1
PFTAIRE2 = tested on: PFTAIRE2
PFTK1 = tested on: T4, PFTK1
T4 construct: gene CDK14

[1] = concentration: 1 μM, replicates: in singlicate
[2] = concentration: 1 μM,replicates: in singlicate, 1 µM
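Also: KINOMEscan kinase panel screen.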

## COc1ccc2nc(-c3cccc(C)n3)nc(Nc3ccncc3)c2c1 [GSK204919]
PAK6; [1]
  %Inh: 0%
PAK7; [1]
  %Inh: 1%
PCTK1; [1]
  %Inh: 5%
PCTK2; [1]
  %Inh: 0%
PCTK3; [1]
  %Inh: 36%
PDGFRA; [1]
  %Inh: 0%
PDGFRB; [1]
  %Inh: 25%
PDPK1; [1]
  %Inh: 12%
PFTAIRE2; [1]
  %Inh: 0%
PFTK1; [1]
  %Inh: 14%

## COC(=O)c1c(-c2ccccc2)c2cc(OC)ccc2c(=O)n1Cc1ccccc1
PAK6; [1]
  %Inh: 3%
PAK7; [1]
  %Inh: 5%
PCTK1; [1]
  %Inh: 0%
PCTK2; [1]
  %Inh: 4%
PCTK3; [1]
  %Inh: 9%
PDGFRA; [1]
  %Inh: 70%
PDGFRB; [1]
  %Inh: 99.5%
PDPK1; [1]
  %Inh: 0%
PFTAIRE2; [1]
  %Inh: 10%
PFTK1; [1]
  %Inh: 6%

## CC1=C(C(=O)Nc2cc3cn[nH]c3cc2F)C(c2ccc(C(F)(F)F)cc2)CC(=O)N1 (stereo not drawn) [GSK429286]
PAK6; [1]
  %Inh: 0%
PAK7; [1]
  %Inh: 0%
PCTK1; [1]
  %Inh: 3%
PCTK2; [1]
  %Inh: 0%
PCTK3; [1]
  %Inh: 5%
PDGFRA; [1]
  %Inh: 0%
PDGFRB; [1]
  %Inh: 18%
PDPK1; [1]
  %Inh: 0%
PFTAIRE2; [1]
  %Inh: 0%
PFTK1; [1]
  %Inh: 12%

## Cc1ccc(NC(=O)Nc2cccc(C(F)(F)F)c2)cc1 [GSK955403]
PAK6; 1 µM
  %Inh: 36%
PAK7; 1 µM
  %Inh: 1%
PCTK1; 1 µM
  %Inh: 0%
PCTK2; 1 µM
  %Inh: 2%
PCTK3; 1 µM
  %Inh: 0%
PDGFRA; 1 µM
  %Inh: 0%
PDGFRB; 1 µM
  %Inh: 45%
PDPK1; 1 µM
  %Inh: 14%
PFTAIRE2; 1 µM
  %Inh: 1%
PFTK1; 1 µM
  %Inh: 5%

## Cl.O=C(Nc1cccc(-c2nn3ncccc3c2-c2ccnc(Nc3cccnc3)n2)c1)c1c(F)cccc1F [GSK312879]
PAK6; [1]
  %Inh: 0%
PAK7; [1]
  %Inh: 10%
PCTK1; [1]
  %Inh: 1%
PCTK2; [1]
  %Inh: 0%
PCTK3; [1]
  %Inh: 0%
PDGFRA; [1]
  %Inh: 0%
PDGFRB; [1]
  %Inh: 77%
PDPK1; [1]
  %Inh: 28%
PFTAIRE2; [1]
  %Inh: 22%
PFTK1; [1]
  %Inh: 9%

## Cc1cccc(-c2nc(-c3ccc(S(C)(=O)=O)cc3)sc2-c2ccnc(NCCc3ccccc3)c2)c1
PAK6; [1]
  %Inh: 5%
PAK7; [1]
  %Inh: 5%
PCTK1; [1]
  %Inh: 15%
PCTK2; [1]
  %Inh: 3%
PCTK3; [1]
  %Inh: 0%
PDGFRA; [1]
  %Inh: 89%
PDGFRB; [1]
  %Inh: 100%
PDPK1; [1]
  %Inh: 17%
PFTAIRE2; [1]
  %Inh: 5%
PFTK1; [1]
  %Inh: 0%

## COC(=O)c1c(-c2ccccc2)c2cc(C(=O)O)ccc2c(=O)n1Cc1ccccc1
PAK6; [1]
  %Inh: 16%
PAK7; [1]
  %Inh: 0%
PCTK1; [1]
  %Inh: 8%
PCTK2; [1]
  %Inh: 0%
PCTK3; [1]
  %Inh: 0%
PDGFRA; [1]
  %Inh: 65%
PDGFRB; [1]
  %Inh: 99.4%
PDPK1; [1]
  %Inh: 14%
PFTAIRE2; [1]
  %Inh: 0%
PFTK1; [1]
  %Inh: 0%

## Cc1cc(N2Cc3ccccc3C2)nc(Nc2ccc(S(=O)(=O)N3CCOCC3)cc2)n1.Cl [GSK1669917]
PAK6; [1]
  %Inh: 0%
PAK7; [1]
  %Inh: 0%
PCTK1; [1]
  %Inh: 0%
PCTK2; [1]
  %Inh: 0%
PCTK3; [1]
  %Inh: 0%
PDGFRA; [1]
  %Inh: 0%
PDGFRB; [1]
  %Inh: 2%
PDPK1; [1]
  %Inh: 0%
PFTAIRE2; [1]
  %Inh: 0%
PFTK1; [1]
  %Inh: 23%

## CN1C(=O)C(Nc2ccc(Cl)c(C(=O)O)c2)=C(c2ccc(Cl)cc2)C1=O [SB-404290]
PAK6; [1]
  %Inh: 0%
PAK7; [1]
  %Inh: 10%
PCTK1; [1]
  %Inh: 0%
PCTK2; [1]
  %Inh: 6%
PCTK3; [1]
  %Inh: 0%
PDGFRA; [1]
  %Inh: 27%
PDGFRB; [1]
  %Inh: 0%
PDPK1; [1]
  %Inh: 0%
PFTAIRE2; [1]
  %Inh: 11%
PFTK1; [1]
  %Inh: 0%

## Fc1cccc(COc2nnc(-c3ccc4c(c3)CCO4)o2)c1
PAK6; [1]
  %Inh: 38%
PAK7; [1]
  %Inh: 17%
PCTK1; [1]
  %Inh: 8%
PCTK2; [1]
  %Inh: 6%
PCTK3; [1]
  %Inh: 0%
PDGFRA; [1]
  %Inh: 28%
PDGFRB; [1]
  %Inh: 0%
PDPK1; [1]
  %Inh: 0%
PFTAIRE2; [1]
  %Inh: 7%
PFTK1; [1]
  %Inh: 2%

## Cn1cncc1-c1ccc2ncnc(Nc3ccc(OCc4ccccc4)cc3)c2c1 [GW320571]
PAK6; [1]
  %Inh: 0%
PAK7; [1]
  %Inh: 0%
PCTK1; [1]
  %Inh: 0%
PCTK2; [1]
  %Inh: 0%
PCTK3; [1]
  %Inh: 7%
PDGFRA; [1]
  %Inh: 0%
PDGFRB; [1]
  %Inh: 9%
PDPK1; [1]
  %Inh: 9%
PFTAIRE2; [1]
  %Inh: 20%
PFTK1; [1]
  %Inh: 0%

## CSc1nn2c(=O)cc(N3CCOCC3)nc2n1Cc1cccc(C(F)(F)F)c1C [GSK2363608]
PAK6; [2]
  %Inh: 12% and 0%
PAK7; [2]
  %Inh: 1% and 0%
PCTK1; [1]
  %Inh: 2%
PCTK2; [1]
  %Inh: 0%
PCTK3; [2]
  %Inh: 0% and 5%
PDGFRA; [2]
  %Inh: 15% and 0%
PDGFRB; [2]
  %Inh: 12% and 8%
PDPK1; [2]
  %Inh: 7% and 0%
PFTAIRE2; [2]
  %Inh: 23% and 6%
PFTK1; [2]
  %Inh: 21% and 6%

## COc1ccc(Nc2nccc(-c3cccc(NC(=O)c4cc5cc(F)ccc5[nH]4)c3)n2)cc1 [GSK1229782]
PAK6; [1]
  %Inh: 11%
PAK7; [1]
  %Inh: 51%
PCTK1; [1]
  %Inh: 1%
PCTK2; [1]
  %Inh: 18%
PCTK3; [1]
  %Inh: 7%
PDGFRA; [1]
  %Inh: 33%
PDGFRB; [1]
  %Inh: 61%
PDPK1; [1]
  %Inh: 21%
PFTAIRE2; [1]
  %Inh: 30%
PFTK1; [1]
  %Inh: 24%

## CC(C)(C)c1ccc(C(=O)Nc2cn3cc(-c4cccnc4)ccc3n2)cc1
PAK6; [1]
  %Inh: 15%
PAK7; [1]
  %Inh: 10%
PCTK1; [1]
  %Inh: 0%
PCTK2; [1]
  %Inh: 13%
PCTK3; [1]
  %Inh: 19%
PDGFRA; [1]
  %Inh: 57%
PDGFRB; [1]
  %Inh: 95.4%
PDPK1; [1]
  %Inh: 2%
PFTAIRE2; [1]
  %Inh: 2%
PFTK1; [1]
  %Inh: 22%

## COc1cc2nccc(Nc3ccc(NC(=O)c4ccc(C)cc4)c(O)c3)c2cc1OC.Cl [GW440132]
PAK6; [1]
  %Inh: 0%
PAK7; [1]
  %Inh: 0%
PCTK1; [1]
  %Inh: 4%
PCTK2; [1]
  %Inh: 0%
PCTK3; [1]
  %Inh: 19%
PDGFRA; [1]
  %Inh: 12%
PDGFRB; [1]
  %Inh: 69%
PDPK1; [1]
  %Inh: 0%
PFTAIRE2; [1]
  %Inh: 26%
PFTK1; [1]
  %Inh: 85%

## Cc1cc(-c2ccc3c(c2)CC[C@@H](N[C@@H](C)c2ccccc2)C3)cnc1N.Cl [GW412617]
PAK6; [1]
  %Inh: 5%
PAK7; [1]
  %Inh: 15%
PCTK1; [1]
  %Inh: 6%
PCTK2; [1]
  %Inh: 0%
PCTK3; [1]
  %Inh: 0%
PDGFRA; [1]
  %Inh: 0%
PDGFRB; [1]
  %Inh: 75%
PDPK1; [1]
  %Inh: 22%
PFTAIRE2; [1]
  %Inh: 6%
PFTK1; [1]
  %Inh: 0%

## O=C(Nc1n[nH]c2nc(-c3nccs3)c(Br)cc12)C1CCCC1 [SB-742609]
PAK6; [1]
  %Inh: 0%
PAK7; [1]
  %Inh: 0%
PCTK1; [1]
  %Inh: 48%
PCTK2; [1]
  %Inh: 47%
PCTK3; [1]
  %Inh: 50%
PDGFRA; [1]
  %Inh: 0%
PDGFRB; [1]
  %Inh: 27%
PDPK1; [1]
  %Inh: 0%
PFTAIRE2; [1]
  %Inh: 7%
PFTK1; [1]
  %Inh: 26%

## Cc1ccc(NC(=O)Nc2cccc(Cl)c2)cc1-c1ccc(C(=O)Nc2ccncc2)cc1 [GSK1398468]
PAK6; [1]
  %Inh: 0%
PAK7; [1]
  %Inh: 1%
PCTK1; [1]
  %Inh: 0%
PCTK2; [1]
  %Inh: 0%
PCTK3; [1]
  %Inh: 0%
PDGFRA; [1]
  %Inh: 43%
PDGFRB; [1]
  %Inh: 99.9%
PDPK1; [1]
  %Inh: 0%
PFTAIRE2; [1]
  %Inh: 16%
PFTK1; [1]
  %Inh: 20%

Source: publication PMC5540273 (PLoS ONE, 2017)
